The source of these data is the supplement of paper PMC6411743.

± gives the standard deviation of the averaged measurements. About 6,500 targets were measured; listed, in parts, are those with the largest changes and a random draw of the rest.

Assay in all cases: NP40-soluble protein abundance relative to vehicle (solubility fold change) (ratio); higher = more soluble protein in presence of ATP
The target in one assay is T1, I3L0H8|Q9NUU7|Q9NUU7-2 (UniProt Q9NUU7).
T1 sequence (whole entry): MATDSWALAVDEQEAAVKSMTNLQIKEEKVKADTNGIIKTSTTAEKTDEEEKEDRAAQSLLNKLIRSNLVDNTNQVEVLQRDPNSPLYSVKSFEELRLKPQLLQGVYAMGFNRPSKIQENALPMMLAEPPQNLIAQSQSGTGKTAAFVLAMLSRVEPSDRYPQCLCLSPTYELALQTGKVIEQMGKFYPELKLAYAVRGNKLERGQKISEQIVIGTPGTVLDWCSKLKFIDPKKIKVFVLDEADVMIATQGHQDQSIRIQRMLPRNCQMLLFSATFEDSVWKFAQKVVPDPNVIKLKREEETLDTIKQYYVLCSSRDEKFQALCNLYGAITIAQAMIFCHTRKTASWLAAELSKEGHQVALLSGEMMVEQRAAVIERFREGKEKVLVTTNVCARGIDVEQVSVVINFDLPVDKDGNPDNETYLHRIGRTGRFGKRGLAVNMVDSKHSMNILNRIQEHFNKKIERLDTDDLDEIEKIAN
The method in brief:
(§1)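 Each value is a fold change relative to the detergent-processed vehicle, calculated per replicate from vsn-normalised intensities. Jurkat crude lysate received eight concentrations (0.1 to 10 mM) for 10 min at room temperature and 3 min at 37 °C, then was solubilised in 0.8% NP40 with benzonase (60 min, 4 °C). The ultracentrifuged supernatant was TMT-labelled and run by LC-MS/MS in three independent experiments.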

The target in another assay is T2, J3KPS0|Q9NXW2 (UniProt Q9NXW2).
T2 sequence (whole entry): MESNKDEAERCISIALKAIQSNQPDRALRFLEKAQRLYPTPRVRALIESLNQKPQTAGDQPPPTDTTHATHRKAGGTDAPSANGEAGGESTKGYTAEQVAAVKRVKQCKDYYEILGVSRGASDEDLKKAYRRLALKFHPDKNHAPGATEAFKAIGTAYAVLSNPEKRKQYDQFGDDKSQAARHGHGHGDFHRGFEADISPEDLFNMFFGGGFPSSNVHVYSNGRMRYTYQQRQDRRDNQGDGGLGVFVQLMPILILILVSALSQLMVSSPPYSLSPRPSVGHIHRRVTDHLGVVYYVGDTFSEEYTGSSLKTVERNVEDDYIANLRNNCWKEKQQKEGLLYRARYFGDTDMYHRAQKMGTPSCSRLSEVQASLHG
The method in brief:
as §1

The target of another assay is T3, SNAP23 (UniProt O00161).
T3 sequence (whole entry): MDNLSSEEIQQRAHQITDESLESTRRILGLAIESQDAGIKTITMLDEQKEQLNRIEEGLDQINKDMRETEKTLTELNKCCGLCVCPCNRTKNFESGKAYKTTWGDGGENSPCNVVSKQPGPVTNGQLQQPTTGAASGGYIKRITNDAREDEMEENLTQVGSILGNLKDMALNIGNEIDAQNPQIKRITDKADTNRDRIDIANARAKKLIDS
The method in brief: as §1

The next assay addresses T4, UniProt O14966|O14966-2.
T4 sequence (whole entry): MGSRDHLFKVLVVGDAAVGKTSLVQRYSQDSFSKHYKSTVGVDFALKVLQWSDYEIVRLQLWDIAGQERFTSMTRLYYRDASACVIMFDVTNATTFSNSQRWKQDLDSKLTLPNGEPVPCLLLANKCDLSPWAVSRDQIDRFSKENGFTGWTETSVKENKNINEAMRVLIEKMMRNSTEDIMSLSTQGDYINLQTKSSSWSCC
The method in brief:
as §1

As to `Nc1ncnc2c1ncn2[C@@H]1O[C@H](COP(=O)(O)OP(=O)(O)OP(=O)(O)O)[C@@H](O)[C@H]1O` [adenosine triphosphate], the NP40-soluble protein abundance with I3L0H8|Q9NUU7|Q9NUU7-2 (concentration: 1mM) amounted to 1.03 ± 0.02; with I3L0H8|Q9NUU7|Q9NUU7-2 (concentration: 2mM), 1.03 ± 0.028; with I3L0H8|Q9NUU7|Q9NUU7-2 (concentration: 4mM), 1 ± 0.03; in the assay with I3L0H8|Q9NUU7|Q9NUU7-2 (concentration: 6mM) it was 1.02 ± 0.058; in the assay with I3L0H8|Q9NUU7|Q9NUU7-2 (concentration: 8mM) it was 1.02 ± 0.012; in the assay with I3L0H8|Q9NUU7|Q9NUU7-2 (concentration: 10mM), 1.02 ± 0.013. For the same compound, the NP40-soluble protein abundance with J3KPS0|Q9NXW2 (concentration: 1mM) turned out to be 0.902 ± 0.035; in the assay with J3KPS0|Q9NXW2 (concentration: 2mM), 0.898 ± 0.056; in the assay with J3KPS0|Q9NXW2 (concentration: 4mM), 0.867 ± 0.058; in the assay with J3KPS0|Q9NXW2 (concentration: 6mM), 0.846 ± 0.12; with J3KPS0|Q9NXW2 (concentration: 8mM), 0.845 ± 0.11; with J3KPS0|Q9NXW2 (concentration: 10mM), 0.833 ± 0.1. The NP40-soluble protein abundance with SNAP23 (concentration: 1mM) came out at 0.944 ± 0.077; in the assay with SNAP23 (concentration: 2mM), 0.947 ± 0.024; with SNAP23 (concentration: 4mM) it was 0.943 ± 0.021; with SNAP23 (concentration: 6mM), 1 ± 0.061; in the assay with SNAP23 (concentration: 8mM), 0.921 ± 0.02; with SNAP23 (concentration: 10mM) it was 0.883 ± 0.03. In addition, the NP40-soluble protein abundance stood at 0.995 ± 0.072 in the assay with UniProt O14966|O14966-2 (concentration: 1mM); 1.01 ± 0.075 with UniProt O14966|O14966-2 (concentration: 2mM); 0.958 ± 0.099 with UniProt O14966|O14966-2 (concentration: 4mM); 1.03 ± 0.09 with UniProt O14966|O14966-2 (concentration: 6mM); 0.99 ± 0.1 in the assay with UniProt O14966|O14966-2 (concentration: 8mM); 1.01 ± 0.04 in the assay with UniProt O14966|O14966-2 (concentration: 10mM).
